{"source": "PubChem BioAssay AID1209", "about": "(Sanford-Burnham Center for Chemical Genomics, 2008)", "note": "Among all 190,000 compounds or so, about 810 (0.43%) were called active. Only a selection was taken, and actives are over-represented in it overall. A number with no mark means an inactive call. No stated cut-off is given here; in the data, active means inhibition above about 50%; inactive means the rest."}
{"molecular_target": "Mannose-6-phosphate isomerase (Homo sapiens) (UniProt P34949)", "sequence (P34949 whole entry, looked up)": "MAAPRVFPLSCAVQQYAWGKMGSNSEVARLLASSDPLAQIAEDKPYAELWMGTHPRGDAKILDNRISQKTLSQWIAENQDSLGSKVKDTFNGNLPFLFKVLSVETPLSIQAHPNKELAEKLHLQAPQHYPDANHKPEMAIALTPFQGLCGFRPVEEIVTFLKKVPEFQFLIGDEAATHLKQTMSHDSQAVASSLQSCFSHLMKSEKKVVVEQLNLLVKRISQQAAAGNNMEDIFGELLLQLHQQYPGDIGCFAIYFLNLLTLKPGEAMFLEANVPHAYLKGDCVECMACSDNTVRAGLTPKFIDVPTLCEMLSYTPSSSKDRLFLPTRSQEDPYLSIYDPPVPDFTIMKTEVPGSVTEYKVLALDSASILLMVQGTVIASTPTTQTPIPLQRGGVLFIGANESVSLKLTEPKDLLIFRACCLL", "assay": "MPI enzyme activity inhibition – biochemical, fluorescence intensity, coupled assay, primary screen (AID 1209);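 further: plate controls were DMSO vehicle for no effect and wells lacking substrate for full effect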", "settings": "purified PMI enzyme, at 20 µM, hits give high values"}
{"smiles": "Cc1cc(/C=N\\NC(=O)COc2cccc3cccnc23)c(C)n1-c1ccccc1", "inhibition": "1.7%"}
{"smiles": "O=C(CN1CCN(Cc2ccccc2)CC1)Nc1ccc(-n2cnnn2)cc1", "inhibition": "-1.5%"}
{"smiles": "O=S(=O)(Nc1cc(Sc2cccc3cccnc23)c(O)c2ccccc12)c1ccc(F)cc1", "inhibition": "2.1%"}
{"smiles": "CCOC(=O)c1cc(-c2ccccc2)sc1NC(=O)c1ccc(OC)cc1", "inhibition": "68.2% (active)"}
{"smiles": "Cc1ccc(C)n1-c1cccc(S(=O)(=O)N2CCOCC2)c1", "inhibition": "-13.2%"}
{"smiles": "COc1ccccc1NS(=O)(=O)c1cccc(C(=O)NN=C2CCCCCC2)c1", "inhibition": "-1.7%"}
{"smiles": "CCOc1cc(C(=S)N2CCOCC2)ccc1OC", "inhibition": "3.4%"}
{"smiles": "CCCCNC(=O)CSc1nc2ccccc2n1S(=O)(=O)c1ccc(Cl)cc1", "inhibition": "-2.1%"}
{"smiles": "Cc1cccc(C(=O)NC2CC3CCCC(C2)N3S(=O)(=O)c2ccccc2)c1", "note": "(stereo unspecified)", "inhibition": "12.2%"}
{"smiles": "Cc1ccc(-n2nnc3c(=O)n(Cc4ccccn4)cnc32)cc1C", "inhibition": "-5.8%"}
{"smiles": "O=C(Nc1ccccc1NC(=O)NC1CCCCC1)NC1CCCCC1", "inhibition": "6%"}
{"smiles": "CCCn1c(NCc2ccco2)nc2c1c(=O)n(C)c(=O)n2C", "inhibition": "-8.2%"}
{"smiles": "Cc1ccc(NCC(=O)c2ccc([N+](=O)[O-])cc2)cc1", "inhibition": "-45.3%"}
{"smiles": "Cc1ccc(OCC(O)Cn2c(=N)n(CCN3CCOCC3)c3ccccc32)cc1", "note": "(stereo unspecified)", "inhibition": "-3.6%"}
{"smiles": "O=C(/C=C/c1ccc(Br)cc1)c1ccc(NC2=NCCCS2)cc1", "inhibition": "1.6%"}
{"smiles": "NC(=S)N/N=C/c1ccccc1", "inhibition": "11.4%"}
{"smiles": "CCc1ccccc1N1CSC2=C(C#N)C(c3cc(OC)c(OC)cc3OC)CC(=O)N2C1", "note": "(stereo unspecified)", "inhibition": "46%"}
{"smiles": "O=[N+]([O-])c1ccc(O)c2cccnc12", "inhibition": "-10.1%"}
{"smiles": "C=C1N(C)c2cc([N+](=O)[O-])c(N)cc2C1(C)C", "inhibition": "94% (active)"}
{"smiles": "CC(C)C(NC(=O)c1ccco1)C(=O)NCC(c1ccco1)N(C)C", "note": "(stereo unspecified)", "inhibition": "-3.6%"}
{"smiles": "COC1=C(N)C(=O)c2nc(-c3nc(C(=O)O)c(C)c(-c4ccc(OC)c(OC)c4O)c3N)ccc2C1=O", "inhibition": "56% (active)"}
{"smiles": "C=CCOC(=O)C1=C[C@H](c2ccc(Br)cc2)[C@@H](CCCO)[C@H](OCC)O1", "inhibition": "17.5%"}
{"smiles": "Cc1cc(C)n2nc(SCC(=O)c3cc(C)n(CC4CCCO4)c3C)nc2n1", "note": "(stereo unspecified)", "inhibition": "-13.5%"}
{"smiles": "CC(=O)c1cc(NC(=O)c2ccc([N+](=O)[O-])cc2)c(=O)oc1C", "inhibition": "-41%"}
{"smiles": "CCC1C(=O)N(C)CCc2ccccc21", "note": "(stereo unspecified)", "inhibition": "-5.7%"}
{"smiles": "Cc1c(C(=O)O)c(C(=O)O)nc2ccc(N3CCOCC3)cc12", "inhibition": "56.4% (active)"}
{"smiles": "COc1cc2c(cc1OC)CC(=O)N(C)CC2", "inhibition": "3.4%"}
{"smiles": "COc1ccc(OC)c([C@@H]2OCCC=C[C@H]2C)c1", "inhibition": "-2.1%"}
{"smiles": "S=c1[nH]c2ccc(Cl)cc2[nH]1", "inhibition": "50.2% (active)"}
{"smiles": "CCOC(=O)c1sc(NC(=O)CSc2n[nH]c(-c3ccc(Cl)cc3Cl)n2)c(C#N)c1C", "inhibition": "25.2%"}
{"smiles": "Oc1ccc(COCc2ccccc2)c2cccnc12", "inhibition": "46.1%"}
